# Test results taken from PubChem BioAssay.
# The source made the active and inactive calls.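 How the source made its calls, unless noted: active means fluorescence slope after compound addition differing from the mean of all screened samples at 99.7% confidence, in either direction; inactive means the rest.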
# Tests used:
# [1] = inhibitors of TNFa-induced NFkB p65 translocation, primary screen, imaging, HUVEC, MLSMR starter and 10KST1 sets (AID 438;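 active means inhibition above 20% together with a positive visual image hit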;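 further: compound added about 3h40 before a 20 min TNFalpha stimulation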;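 on inhibition: signal is the nuclear over cytoplasmic p65 intensity ratio per well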); settings: HUVEC TNFa-induced p65 nuclear translocation; cell count: measured here: nuclei count (cytotoxicity indicator), at 2.08 µM; inhibition: at 2 µM, stronger effect = higher value, 0% TNFa-plus-vehicle, 100% no-TNFa wells
# [2] = inhibitors of mutant huntingtin aggregation, primary screen, imaging, exon1htt(103Q)mCFP cells, high-content imaging (AID 483;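 active means visual image review flags a hit and inhibition of aggregation exceeds 20%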;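 further: compound exposure lasted 3 days before fixation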;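 on nuclei count: percent of the per-plate median nuclei count of sample wells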); settings: exon1htt(103Q)mCFP cell line, aggregate imaging, at 2 µM; inhibition of aggregation: stronger effect = higher value; nuclei count: measured here: cell count, toxicity
# [3] = inhibitors of E-selectin induction by TNFa, primary screen, imaging, HUVEC, immunofluorescence, MLSMR starter and 10KST1 sets (AID 487;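 active means visually confirmed hit in the image check and inhibition above 20%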;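 on inhibition: signal is fraction of cell area covered by stained E-selectin grains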;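 on nuclei count: 100% = median nuclei count of all wells on the same plate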); settings: HUVEC TNFalpha-induced E-selectin immunofluorescence imaging, at 2 µM; inhibition: stronger effect = higher value; nuclei count: measured here: cell number, toxicity
# [4] = biological target: Voltage-gated potassium channel subunit beta-2 (Rattus norvegicus) (UniProt P62483); experiment: KvBeta enzyme negative modulators, primary screen, biochemical, NADPH fluorescence (AID 622;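 active means fluorescence slope higher than the sample average by over 3 SD, cut at about -0.22 in these data, passing the limit was not always enough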;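 further: slope of raw intensity against log time taken from 70 to 1610 s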); settings: recombinant KvBeta, 4-cyanobenzaldehyde reduction, at 10 µM, stronger effect = higher value
# [5] = biological target: Voltage-gated potassium channel subunit beta-2 (Rattus norvegicus) (UniProt P62483); experiment: KvBeta positive modulators, primary screen, biochemical, NADPH fluorescence (AID 623;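 active means NADPH fluorescence slope more negative than the mean of all samples by about 3 SD, 99.7% confidence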;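 further: fluorescence intensity change per second fitted from 20 to 320 s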); settings: Recombinant KvBeta, NADPH fluorescence decrease slope, 10 min; at 10 µM; stronger effect = lower value
# [6] = biological target: Alpha-2C adrenergic receptor (Homo sapiens) (UniProt P18825); experiment: modulators of alpha2C/GIRK thallium flux, primary screen, cell-based, HEK293 alpha2C/GIRK1/2 (AID 624); settings: thallium flux BTC fluorescence, at 10 µM, actives lie on both sides;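 further: slope of fluorescence ratio to pre-addition baseline per second over 15 to 24 s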
# [7] = inhibitors of Sendai virus-induced IRF3 signaling, primary screen, TLR/RLR signaling modifier project, cell-based, Sendai virus stimulus, luciferase, 10K MLSCN set (AID 602276;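 active means inhibition at or above 50% at 10 µM; inactive means inhibition below 50%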;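 further: firefly luciferase from ISG56 promoter only with Renilla not read in this screen; 0% = Sendai virus plus DMSO and 100% = medium plus DMSO without virus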); settings: HEK293 RL24 IRF3 luciferase reporter, at 10 µM, stronger effect = higher value
# [8] = inhibitors of poly I:C-induced TLR3 signaling, primary screen, cell-based, poly I:C stimulus, luciferase, 10K MLSCN set (AID 602277;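 active means inhibition of the reporter signal at or above 50%; inactive means inhibition below 50%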); settings: HEK293-TLR3 RL24 IRF3 luciferase reporter, at 10 µM, stronger effect = higher value
# Alpha-2C adrenergic receptor (Homo sapiens), sequence (P18825 whole entry, looked up): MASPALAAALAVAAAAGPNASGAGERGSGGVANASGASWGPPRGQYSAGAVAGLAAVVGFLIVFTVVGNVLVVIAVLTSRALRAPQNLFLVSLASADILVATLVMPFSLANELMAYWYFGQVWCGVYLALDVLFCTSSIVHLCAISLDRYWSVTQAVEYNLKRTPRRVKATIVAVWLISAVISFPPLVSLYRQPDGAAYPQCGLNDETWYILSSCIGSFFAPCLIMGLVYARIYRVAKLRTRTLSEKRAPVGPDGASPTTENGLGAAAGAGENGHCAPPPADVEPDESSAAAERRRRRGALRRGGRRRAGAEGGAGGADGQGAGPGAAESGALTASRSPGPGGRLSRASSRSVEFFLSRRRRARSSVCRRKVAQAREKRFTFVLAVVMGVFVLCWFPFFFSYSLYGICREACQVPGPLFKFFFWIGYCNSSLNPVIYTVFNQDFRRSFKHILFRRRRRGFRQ
# Voltage-gated potassium channel subunit beta-2 (Rattus norvegicus), sequence (P62483 whole entry, looked up): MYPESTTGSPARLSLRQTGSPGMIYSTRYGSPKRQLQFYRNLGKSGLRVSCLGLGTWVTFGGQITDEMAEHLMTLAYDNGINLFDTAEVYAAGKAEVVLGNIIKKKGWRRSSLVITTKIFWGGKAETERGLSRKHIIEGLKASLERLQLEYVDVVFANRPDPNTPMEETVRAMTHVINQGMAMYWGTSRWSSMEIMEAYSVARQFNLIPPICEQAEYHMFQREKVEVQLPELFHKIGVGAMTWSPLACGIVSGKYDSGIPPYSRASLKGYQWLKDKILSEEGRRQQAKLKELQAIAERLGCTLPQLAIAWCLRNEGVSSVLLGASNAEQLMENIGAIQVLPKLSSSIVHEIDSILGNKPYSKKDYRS
Structure (SMILES),cell count [1],inhibition [1],inhibition of aggregation [2],nuclei count [2] [%],inhibition [3],nuclei count [3] [%],fluorescence slope [4],NADPH fluorescence slope [5],slope [6],inhibition [7],inhibition [8]
CCOC(=O)c1ccc(N(CC(=O)NC2CCCC2)C(=O)CNC(=O)c2ccco2)cc1,626,-7.8% (inactive),5.5% (inactive),79.3,-11.3% (inactive),105,-0.508 (inactive),-5.1e-05 (inactive),0.0066 (inactive),15.3% (inactive),18.5% (inactive)
COc1ccc(Br)cc1CNC(=O)C1CCCN(S(C)(=O)=O)C1 (stereo not drawn),949,-7.5% (inactive),-7.3% (inactive),114,-129% (inactive),113,-0.362 (inactive),-5.7e-05 (inactive),0.00566 (inactive),5.73% (inactive),33.6% (inactive)
O=S(=O)(c1ccccc1)N(Cc1nc(-c2ccccc2)no1)C1CCCCC1,446,2% (inactive),5.6% (inactive),76.3,-57.4% (inactive),96.2,-0.461 (inactive),-1.2e-05 (inactive),0.00919 (inactive),16.6% (inactive),30.8% (inactive)
O=C1c2ccccc2C(=O)N1C/C=C/c1ccccc1,320,6.3% (inactive),-5.9% (inactive),98.3,-3.5% (inactive),112,-0.495 (inactive),-5.2e-05 (inactive),0.0051 (inactive),21.6% (inactive),25.4% (inactive)
CN(C)C(=O)Cn1c(SCC(=O)NC2CCCCC2)nc2ccccc21,685,-3.1% (inactive),-19.2% (inactive),112,-68.3% (inactive),146,-0.41 (inactive),6.1e-06 (inactive),0.00698 (inactive),5.56% (inactive),31.7% (inactive)
O=C(NC1CCCC1)C(c1ccco1)N(Cc1ccccc1)C(=O)c1csnn1 (stereo not drawn),426,5.4% (inactive),-6.3% (inactive),97.6,-9.3% (inactive),107,-0.582 (inactive),-3.8e-05 (inactive),0.006 (inactive),17.4% (inactive),29.4% (inactive)
COc1ccc(-c2nc3c(c(SCC(=O)N4CCOCC4)n2)COC(C)(C)C3)cc1,510,23.4% (active),-8.2% (inactive),100,33% (inactive),117,-0.387 (inactive),1.1e-05 (inactive),0.00848 (inactive),12.6% (inactive),19.9% (inactive)
CC(C)(C)C(=O)/C=C(\N)c1ccccn1,404,-5% (inactive),15.3% (inactive),89.1,-33.9% (inactive),108,-0.466 (inactive),-5.5e-05 (inactive),0.00639 (inactive),-0.411% (inactive),2.89% (inactive)
Cn1c(CNc2nc(-c3ccccc3)cs2)nnc1SCC(=O)N1CCc2ccccc21,628,11.1% (inactive),18.4% (inactive),91.5,-65.9% (inactive),140,-0.595 (inactive),-3e-05 (inactive),0.00569 (inactive),-7.07% (inactive),5.89% (inactive)
Cc1cc(C(=O)CN2C(=O)c3ccccc3C2=O)c(C)n1Cc1cccs1,522,-14.8% (inactive),-1% (inactive),112,-3.3% (inactive),161,-0.517 (inactive),-0.000116 (inactive),0.00475 (inactive),14.6% (inactive),52.1% (active)
CCOC(=O)C1=C(C)OC(N)=C(C#N)C1c1ccoc1 (stereo not drawn),558,-4.8% (inactive),-7.5% (inactive),81.3,24.7% (inactive),78.9,-0.428 (inactive),-6.9e-05 (inactive),0.00431 (inactive),9.81% (inactive),33% (inactive)
COc1ccc2[nH]c(=O)c(CN(C(=O)c3cccnc3)c3ccccc3OC)cc2c1,466,-3.3% (inactive),-3% (inactive),114,-19.8% (inactive),113,-0.449 (inactive),1.5e-05 (inactive),0.00765 (inactive),12.5% (inactive),22.6% (inactive)
O=C(COC(=O)CCC1CCCC1)Nc1ccc(Cl)cn1,429,-4.8% (inactive),-13.9% (inactive),115,-27.8% (inactive),108,-0.345 (inactive),-5.6e-05 (inactive),0.00786 (inactive),-6.45% (inactive),3.24% (inactive)
CCC(C)(C(=O)NC1CCCCC1)N(CC1CCCO1)C(=O)c1ccccn1 (stereo not drawn),345,3% (inactive),6.3% (inactive),90.8,-5.3% (inactive),104,-0.418 (inactive),-8.5e-05 (inactive),0.0062 (inactive),15.2% (inactive),26.8% (inactive)
O=C(CN1C(=O)NC2(CCCCC2)C1=O)Nc1ccc(S(=O)(=O)N2CCOCC2)cc1,460,5.2% (inactive),-2.3% (inactive),93.7,29.7% (inactive),96.2,-0.49 (inactive),-7.9e-06 (inactive),0.00589 (inactive),9.77% (inactive),34.3% (inactive)
O=C(c1ccc(Cl)s1)N1CCN(c2nc3ccccc3s2)CC1,721,-17.3% (inactive),-16.4% (inactive),104,-31.6% (inactive),107,-0.392 (inactive),2e-05 (inactive),0.00557 (inactive),8.1% (inactive),6.32% (inactive)
COc1ccccc1Oc1coc2c(CN3CCN(C)CC3)c(O)ccc2c1=O,541,-0.5% (inactive),-8.8% (inactive),107,-12.9% (inactive),89.1,-0.0185 (active),7e-06 (inactive),0.00281 (inactive),11.8% (inactive),34.8% (inactive)
Cc1ccc(S(=O)(=O)C(C#N)c2nc3ccccc3nc2N2CCCCC2)cc1 (stereo not drawn),273,10.9% (inactive),8.3% (inactive),98.6,-0.3% (inactive),103,-0.364 (inactive),2e-06 (inactive),0.00764 (inactive),11.2% (inactive),22.6% (inactive)
Cc1ccnc2c(N3C(=O)C4C5C=CC(C5)C4(C)C3=O)cccc12 (stereo not drawn),630,-6.5% (inactive),-2.2% (inactive),94.9,-13.1% (inactive),111,-0.556 (inactive),-1.1e-05 (inactive),0.00676 (inactive),5.21% (inactive),28.5% (inactive)
Cc1onc(-c2c(Cl)cccc2Cl)c1C(=O)N1CCc2ccccc21,696,-5.8% (inactive),-0.7% (inactive),93.6,-30.8% (inactive),92.5,-0.47 (inactive),-3.1e-05 (inactive),0.00899 (inactive),23.7% (inactive),23.2% (inactive)
COCCNC(=O)CC(NS(=O)(=O)c1ccc(NC(C)=O)cc1)C(C)C (stereo not drawn),435,6.5% (inactive),-1.2% (inactive),105,-122% (inactive),107,-0.397 (inactive),-7.5e-05 (inactive),0.00454 (inactive),8.34% (inactive),25.9% (inactive)
CCCCn1cnc2c1c(=O)n(C)c(=O)n2C,797,-7.5% (inactive),25.6% (inactive),101,-35.5% (inactive),119,-0.374 (inactive),-1.9e-05 (inactive),0.00541 (inactive),-11.6% (inactive),-3.57% (inactive)
O=C1CCc2cc(S(=O)(=O)N3CCC(C(=O)NCc4ccccn4)CC3)ccc2N1,599,0% (inactive),32.3% (inactive),115,-26.3% (inactive),110,-0.578 (inactive),1.3e-05 (inactive),0.00666 (inactive),13.9% (inactive),14.7% (inactive)
O=C(NC(C(=O)c1ccccc1)N1CCOCC1)c1cccs1 (stereo not drawn),629,-14.3% (inactive),19.4% (inactive),72.3,-2.1% (inactive),101,-0.311 (inactive),-5.7e-05 (inactive),0.00609 (inactive),-18.2% (inactive),-23.5% (inactive)
CC1CCc2nn(CC(=O)NCc3ccc4c(c3)OCO4)cc2C1 (stereo not drawn),673,-6.1% (inactive),1.1% (inactive),103,-80.8% (inactive),124,-0.506 (inactive),-2.4e-05 (inactive),0.00628 (inactive),7.66% (inactive),18% (inactive)
O=C(Nc1cccc(C(F)(F)F)c1)c1ccco1,580,-5.4% (inactive),4.3% (inactive),113,-33.8% (inactive),99.3,-0.617 (inactive),-5.6e-05 (inactive),0.00406 (inactive),-7.21% (inactive),-42.6% (inactive)
CC(O)c1c(OCc2ccccc2)ncnc1OCc1ccccc1 (stereo not drawn),426,0.5% (inactive),-7.1% (inactive),65.7,-36.1% (inactive),115,-0.44 (inactive),-0.000123 (inactive),0.00502 (inactive),10.6% (inactive),20.8% (inactive)
COCCn1c(C)cc(C(=O)COC(=O)c2n[nH]c3ccccc23)c1C,330,3.7% (inactive),2.3% (inactive),98.9,-26.9% (inactive),114,-0.5 (inactive),-4.3e-05 (inactive),0.00592 (inactive),71.8% (active),49.1% (inactive)
